Screens deposited in PubChem by several laboratories.
The list is not random: actives were taken first. Their share in the collection is about 32%.
CYP2C19 act = cytochrome P450 2C19 (human) activation; P33261; recombinant CYP2C19, luciferin-H EGE luminescence; hits give high values; 0 = fully inhibited enzyme, 1 = untreated enzyme; activation factor at 5 µM; 96,000 tested, under 10 active;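 active = activation factor of at least 2 at 5 µM in the primary screen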
Target sequence (P33261 whole entry, looked up): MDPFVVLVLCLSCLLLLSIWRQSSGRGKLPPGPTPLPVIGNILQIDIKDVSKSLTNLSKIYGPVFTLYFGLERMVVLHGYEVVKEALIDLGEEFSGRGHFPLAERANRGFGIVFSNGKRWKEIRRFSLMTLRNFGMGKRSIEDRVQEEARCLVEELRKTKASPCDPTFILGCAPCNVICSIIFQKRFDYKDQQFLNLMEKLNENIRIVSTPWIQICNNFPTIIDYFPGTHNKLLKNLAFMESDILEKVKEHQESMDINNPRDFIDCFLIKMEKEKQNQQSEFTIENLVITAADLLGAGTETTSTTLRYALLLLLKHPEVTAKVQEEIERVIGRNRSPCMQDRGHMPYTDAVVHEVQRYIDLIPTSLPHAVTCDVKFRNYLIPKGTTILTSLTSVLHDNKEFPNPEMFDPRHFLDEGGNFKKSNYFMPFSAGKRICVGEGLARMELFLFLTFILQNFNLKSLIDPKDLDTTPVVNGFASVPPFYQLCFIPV
CYP2C9 inh = human CYP2C9 inhibition | AID 777 | hit rate 20% among 96,000 | P11712 | inhibition, % at 5 µM | CYP2C9 Supersomes, luciferin-H conversion, luminescence;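 active = blocking of liver enzyme CYP2C9 beyond about 50% at 5 µM, limit read from the data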
PostGolgi ctrl = growth of the yeast control strain, post-Golgi counter-screen | efflux-deficient yeast background strain, growth absorbance A615, 16 h | inhibition, % at 10 µM | AID 738 | hit rate 5% among 98,000
PostGolgi yeast = growth inhibition of a yeast mutant, post-Golgi transport screen; post-Golgi transport phenotypic cell assay; hit rate 0.9% among 98,000; AID 739; inhibition, % at 10 µM;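 note: yeast cells grown in 1536-well plates; yeast grown about 18 h at 30C before absorbance read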
CYP2C19 inhib = human CYP2C19 inhibition; CYP2C19 Supersomes, luciferin-H EGE luminescence, 30 min; hit rate 21% among 96,000; inhibition, % at 5 µM;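 active = CYP2C19 inhibition above a set limit at 5 µM in the primary screen, cut at about 50% in these data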
CYP2C9 activ = activators of human CYP2C9. recombinant CYP2C9, luciferin-H conversion, luminescence; hits give high values; factor 1 = untreated enzyme, 0 = blocked. activation factor at 5 µM. hit rate 1.4% among 96,000. AID 1024;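 active = activation factor of 2 or more for CYP2C9 at a 5 µM dose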
Each line names hits and unclear results; the compound was inactive in the other large screens. Cut-off read from the data, not from the text of the source, unless noted: active = inhibition above about 30%; inactive = the rest.

C/C(=C\c1ccccc1)C(=O)Nc1cc(C)on1	none
N#Cc1c(C#N)c(-c2ccccc2)n(-c2ccccc2)c1N	none
CCC(C(=O)NCc1ccco1)N(C(=O)CNS(=O)(=O)c1ccccc1)c1ccc(OC)cc1 (configuration not stated)	none
CC1(c2ccccc2)NC(=O)N(CC(=O)NC(=O)NCc2ccco2)C1=O (configuration not stated)	none
COc1ccccc1NC(=O)CSc1nnc(CNC(=O)c2ccco2)o1	none
COc1ccc(S(=O)(=O)N(C)c2ccc(C(=O)N3CCC(C(N)=O)CC3)cc2)cc1	CYP2C9 inh 50
O=C(Cc1ccc(Cl)cc1)NCCCn1ccnc1	CYP2C9 inh 88, CYP2C19 inhib 98
CCOc1ncccc1C(=O)OCC(=O)c1c(N)n(C)c(=O)n(C)c1=O	none
COc1ccccc1C(=O)Oc1ccc(C(C)C)cc1	PostGolgi ctrl 39
COc1ccc(NC(=O)Cc2ccc(Cl)cc2)cc1NC(=O)c1ccco1	CYP2C9 inh 65, CYP2C19 inhib 74
CC(C)[C@H](NC(=O)NC1CCCc2ccccc21)C(=O)O (some centres not stated)	PostGolgi ctrl 33
c1ccc(COc2ccc(OCCOCCn3cncn3)cc2)cc1	none
COc1ccc(N/C(=C(/C(Cl)=C(Cl)Cl)[N+](=O)[O-])n2nnc3ccccc32)cc1	CYP2C9 inh 55
COC(=O)C1=C(C)Nc2nnnn2C1c1cc(OC)ccc1OC (configuration not stated)	CYP2C9 inh 60.8
COC(=O)c1[nH]c2cc(OC)ccc2c1NC(=O)CN1CCN(c2cccc(C)c2)C(C)C1 (configuration not stated)	PostGolgi ctrl 37
Cc1ccccc1S(=O)(=O)Cc1ccc(C(=O)N2CCN(c3cccc(C)c3C)CC2)o1	CYP2C9 inh 73.3, PostGolgi ctrl 38.2
COc1ccc2c(c1)C(=NN)c1cc(OC)ccc1-2	CYP2C9 inh 61.8
O=C(NCc1cccnc1)c1cccc2c1C(=O)N(Cc1cccnc1)C2	CYP2C19 inhib 76
O=C(Cc1cccs1)NCc1ccc2c(c1)OCO2	CYP2C19 inhib 92
CCC(C(=O)O/N=C(\N)c1cccc(C)c1)c1ccccc1 (configuration not stated)	none
CC(C)CC(=O)NC(NCC1CCCO1)C(Cl)(Cl)Cl (configuration not stated)	CYP2C19 inhib 57
CN1c2ccccc2C(C)(C)C12C=Nc1c(cc(N3CCOCC3)c3ccccc13)O2 (configuration not stated)	CYP2C9 inh 70
Cc1nnc(NC(=O)c2ccc(-c3cccc(C(F)(F)F)c3)o2)s1	none
CC(=O)Nc1nc(C)c(-c2csc(Nc3cccc([N+](=O)[O-])c3)n2)s1	CYP2C9 inh 89, CYP2C19 inhib 83
Cc1cc(NC(=O)CCC2CCCC2)no1	CYP2C19 inhib 59
CCCCOc1ccc(C(=O)N/C(=C\c2ccc(OC)cc2)C(=O)OCc2ccco2)cc1	CYP2C9 inh 65.1
O=C(NCc1ccc2c(c1)OCO2)c1cccnc1	CYP2C19 inhib 59
CC1=C(C(=O)Nc2ccccc2)C(c2cccnc2)n2nc(-c3cccnc3)nc2N1 (configuration not stated)	CYP2C9 inh 75
COc1ccccc1N=C(C)C1=C(O)CSC1=O	CYP2C19 inhib 64.4
O=S(=O)(c1cccc2ccccc12)N1CCSC1	CYP2C9 activ 5.2 (no result: PostGolgi ctrl, PostGolgi yeast)
C/C(N)=C(/C#N)C(=O)CSc1nnc(NC(C)C)s1	CYP2C19 inhib 56
COc1ccccc1Cn1c(-c2ccccc2OC)nc2ccccc21	PostGolgi ctrl 48.5
CC1Cc2ccccc2N1C(=O)c1ccc2snnc2c1 (configuration not stated)	CYP2C19 inhib 81.2
Cc1c(CN2CCN(c3cccc(C(F)(F)F)c3)CC2)c(=O)n(-c2ccccc2)n1C	none
COc1cccc(OCC(O)CO)c1 (configuration not stated)	none
COc1ccccc1NC(=O)c1ccc(S(=O)(=O)N2CCCC2)cc1	none
Cc1ccc(C(=O)CC2SC(N)=NC2=O)cc1 (configuration not stated)	none
c1csc(-c2csc(-c3cccs3)n2)c1	none
CCCCCCOc1ccc(-c2ccc(C#N)cn2)cc1	none
CCOC(=O)C1CCN(C(=O)c2cn(-c3ccccc3)nc2-c2cccnc2)CC1	none (no result: PostGolgi ctrl, PostGolgi yeast)
